In all, about 1,500 compounds went through this assay and about 460 (31%) were called active. About 1% were inconclusive and are not listed.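 The calls were made as follows: active = curve reaches 40% activation over neutral controls at an AC40 no higher than the top valid tested concentration; inconclusive = no clear call, values can overlap the other calls; inactive = signal moving opposite to the expected increase, and the rest.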 These entries were drawn from the full list. Entries with a potency or affinity are not part of this list.
Test: GLuc-reported insulin release enhancers, glucose-stimulated beta cells – cell-based, INS-1E, Gaussia luciferase, luminescence, cherry-pick, set 2, dose response (AID 977607);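 also: 0% = median of the plate neutral control wells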
Details: INS-1E GLuc insulin secretion reporter, 2-3 h, hits give high values; at 35 µM, 100% = signal doubled over neutral wells unless noted

Max activation, inactive:
COc1ccc(-c2nc3cccc(C)n3c2NCc2ccco2)cc1OC -14.6% [at 1.2 µM, 100% = signal doubled over neutral wells]
CN(C)c1ccc(CC(=O)N2CCCCC2c2cc(C(=O)Nc3ccccc3Cl)no2)cc1 (centres undefined) -48.9%
CCCc1c(C)c2ccc(OCC(C)=O)cc2oc1=O -16.6% [at 0.005 µM, 100% = signal doubled over neutral wells]
CCOC(=O)N1CCN(S(=O)(=O)c2ccc3c4c(cccc24)C(=O)N3)CC1 37.4% [at 0.42 µM, 100% = signal doubled over neutral wells]
C[C@@H]1CN([C@H](C)CO)C(=O)Cc2cc(NC(=O)CCCN(C)C)ccc2O[C@H]1CN(C)Cc1ccc(-c2ccccc2)cc1 19.8%
C[C@H](CO)N1C[C@H](C)[C@@H](CN(C)C(=O)Cc2ccccn2)Oc2cc(C#C[C@@H](C)O)ccc2S1(=O)=O -20.3% [at 0.135 µM, 100% = signal doubled over neutral wells]
C[C@H]1CN([C@@H](C)CO)C(=O)c2cc(C#CCc3ccccc3)cnc2O[C@@H]1CN(C)C(=O)C1CC1 -42.9%
C[C@@H]1CN([C@@H](C)CO)C(=O)CCCn2nncc2CO[C@H]1CN(C)Cc1ccccc1 -19.1% [at 0.015 µM, 100% = signal doubled over neutral wells]
O=C(Cn1cnc2c(OCc3ccccc3)ncnc21)NCc1ccccn1 17.4% [at 0.135 µM, 100% = signal doubled over neutral wells]
Cc1c(C)n(CCCN(C)C)c2ncnc(Nc3ccccc3)c12 -20.1% [at 11 µM, 100% = signal doubled over neutral wells]
Cc1ccc(F)cc1NC(=O)c1sc2ncn(CC(=O)N3CCN(c4ccccn4)CC3)c(=O)c2c1C -38%
Cc1ccc(/C=N/n2c(-c3cccnc3)n[nH]c2=S)s1 -11.8% [at 1.2 µM, 100% = signal doubled over neutral wells]
S=c1[nH]nc(-c2ccccc2)n1/N=C/c1c[nH]c2ccccc12 30.5% [at 0.005 µM, 100% = signal doubled over neutral wells]
COc1ccc(/C=N/n2c(-c3n[nH]c4c3CCC4)n[nH]c2=S)cc1OC -27.2% [at 0.0016 µM, 100% = signal doubled over neutral wells]
C=CCN=c1sc(C(=O)OC)cc(=O)n1CC=C 27.6% [at 11 µM, 100% = signal doubled over neutral wells]
Cc1ccc(F)cc1-c1nc(NC(C)C)nc2cc(-c3ccccc3)sc12 -27.5% [at 11 µM, 100% = signal doubled over neutral wells]
COc1ccc(CCNC(=O)CN2c3cccc4cccc(c34)S2(=O)=O)cc1OC 39.7%
O=C(Nc1cccnc1)/C(N=Nc1cccnc1)=C(\O)c1ccccc1 -11.7% [at 0.42 µM, 100% = signal doubled over neutral wells]
O=C(NCc1ccccc1)C(c1ccncc1)n1c(=O)c(-c2ccccc2)nc2ccccc21 (centres undefined) -12.6% [at 1.2 µM, 100% = signal doubled over neutral wells]
O=C(OC1CCOC1=O)c1cc(-c2ccc(Cl)cc2)nc2ccccc12 (centres undefined) 34.2% [at 3.8 µM, 100% = signal doubled over neutral wells]
COc1cc(C)c(C)cc1S(=O)(=O)N1CCCCC1c1cccnc1 (centres undefined) 13% [at 1.2 µM, 100% = signal doubled over neutral wells]
CCc1nc2ccc(C(=O)NCCCN(C)C)cn2c1N(C)Cc1ccc(OC)cc1 -28.3% [at 0.046 µM, 100% = signal doubled over neutral wells]
COC(=O)C1=C(C)NC(=S)NC1c1cccc(OC)c1 (centres undefined) -19.4% [at 0.046 µM, 100% = signal doubled over neutral wells]
CC1CN(S(=O)(=O)c2cc(C(=O)NC(C)c3cccnc3)ccc2Cl)CC(C)O1 (centres undefined) -33%
O=C1c2[nH]nc(-c3ccccc3)c2C(c2ccccc2)N1c1ccccc1 (centres undefined) -31.9%
COc1ccccc1CNC(=O)CCNS(=O)(=O)c1ccc2[nH]c(=O)oc2c1 -23% [at 0.015 µM, 100% = signal doubled over neutral wells]
COC(=O)c1cc(S(=O)(=O)NCC2CCN(Cc3cc(C)ccc3C)CC2)c[nH]1 -22.8% [at 11 µM, 100% = signal doubled over neutral wells]
O=C(c1ccco1)N1CCN(C2CN(Cc3ccccc3)S(=O)(=O)C2)CC1 (centres undefined) 13.2% [at 0.135 µM, 100% = signal doubled over neutral wells]
Cn1cc(Br)c(C(=O)NNC(=O)c2ccccc2)n1 -8.88% [at 0.015 µM, 100% = signal doubled over neutral wells]
Cc1[nH]n(-c2ccc(Br)cc2)c(=O)c1/C=N/NC(=O)c1ccccc1 -37.8%
O=C(Nc1cccnc1Cl)C1=NN(c2ccccc2)C(=O)CC1 -19.3% [at 0.42 µM, 100% = signal doubled over neutral wells]
Cn1c(=O)[nH]c(=O)c2c1nc(N1CCCCC1)n2C/C=N/Nc1ccc(C(=O)O)cc1 40.2% [at 0.0016 µM, 100% = signal doubled over neutral wells]
C/C=C/Cn1c(N2CCCCCC2)nc2c1c(=O)[nH]c(=O)n2C 53.5%
C[C@@H]1CC2=C(C(=O)OC(C)(C)O2)[C@H](c2ccc(Cl)cc2)O1 -23% [at 0.42 µM, 100% = signal doubled over neutral wells]
